Laboratory results from the supplement of paper PMC12350171.
Structures can show the parent of a compound that is named as a salt. A number with no mark means an inactive call.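 The calls were made as follows: active = AUC significantly below DMSO controls by Student t-fit with adjusted P under 0.01; inactive = not significantly reduced.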

Test system: Haemophilus parainfluenzae
Assay: growth AUC normalised to DMSO control (fraction of control); higher = less growth inhibition, active = hit call of the paper
Details: 20 µM
Procedure, shortened: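 Hemin and NAD were added to the medium for Haemophilus parainfluenzae. All pathogens, after two anaerobic passages, were inoculated at a starting OD578 of 0.01 into pre-reduced mGAM plates with 20 μM compound and 1% DMSO under breathable seals, and OD578 was read hourly for 24 h in three biological replicates. AUC of each growth curve was obtained with the trapezoidal rule up to the exponential-to-stationary transition and normalised to DMSO controls from the same plate.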

Row | SMILES | growth AUC normalised to DMSO control
1 | CCOc1ccc(Cc2nccc3cc(OCC)c(OCC)cc23)cc1OCC [Ethaverine hydrochloride] | 1.02
2 | CNCC(O)c1ccc(OC(=O)C(C)(C)C)c(OC(=O)C(C)(C)C)c1 (configuration not stated) [Dipivefrin hydrochloride] | 0.986
3 | CCN(CC)C(=O)/C(C#N)=C/c1cc(O)c(O)c([N+](=O)[O-])c1 [Entacapone] | 1.06
4 | OCc1cc(C(O)CNCCCCCCOCCCCc2ccccc2)ccc1O (configuration not stated) [Salmeterol] | 0.962
5 | Cc1c(OCC(F)(F)F)ccnc1C[S+]([O-])c1nc2ccccc2[nH]1 (configuration not stated) [Lansoprazole] | 0.873
6 | CS(=O)(=O)OCCCCOS(C)(=O)=O [Busulfan] | 1
7 | CCOC(=O)C(C)(C)Oc1ccc(Cl)cc1 [Clofibrate] | 1.01
8 | CCCN(CCC)S(=O)(=O)c1ccc(C(=O)O)cc1 [Probenecid] | 1.02
9 | CC(C)(O/N=C(\C(=O)N[C@@H]1C(=O)N2C(C(=O)[O-])=C(C[n+]3ccccc3)CS[C@H]12)c1csc(N)n1)C(=O)O [Ceftazidime pentahydrate] | 0.079 (active)
10 | C[C@]12CCC(=O)C=C1C=C[C@@H]1[C@@H]2CC[C@@]2(C)[C@H]1CC[C@@]21CCC(=O)O1 [Canrenone] | 1
11 | C=CCN1CCCC1CNC(=O)c1cc2nn[nH]c2cc1OC (configuration not stated) [Alizapride hydrochloride] | 1
12 | CCCCNC(=O)NS(=O)(=O)c1ccc(C)cc1 [Tolbutamide] | 0.99
13 | C=C1C[C@H]2[C@@H]3C=C(C)C4=CC(=O)CC[C@]4(C)[C@H]3CC[C@]2(C)[C@@]1(OC(C)=O)C(C)=O [Melengestrol acetate] | 1.06
14 | CCCCCN(C)CCC(O)(P(=O)(O)O)P(=O)(O)O [Ibandronate sodium] | 0.995
15 | CN1CCC(=C2c3ccccc3CC(=O)c3sccc32)CC1 [Ketotifen fumarate] | 0.997
16 | CN(CCOc1ccc(CC2SC(=O)NC2=O)cc1)c1ccccn1 (configuration not stated) [Rosiglitazone hydrochloride] | 1.06

Row | SMILES | growth AUC normalised to DMSO control
17 | NCC[C@H](O)C(=O)N[C@@H]1C[C@H](N)[C@@H](O[C@H]2O[C@H](CN)[C@@H](O)[C@H](O)[C@H]2O)[C@H](O)[C@H]1O[C@H]1O[C@H](CO)[C@@H](O)[C@H](N)[C@H]1O [Amikacin hydrate] | 0.0269 (active)
18 | C=C(CC)C(=O)c1ccc(OCC(=O)O)c(Cl)c1Cl [Ethacrynic acid] | 1.02
19 | CCCC(CCC)C(=O)O [Valproic acid] | 1.04
20 | CCCCC(C)(O)C/C=C/[C@H]1[C@H](O)CC(=O)[C@@H]1CCCCCCC(=O)OC (mixture of isomers) [Misoprostol] | 1.02
21 | CCOc1ccc2ccccc2c1C(=O)N[C@@H]1C(=O)N2[C@@H]1SC(C)(C)[C@@H]2C(=O)O [Nafcillin sodium salt monohydrate] | 0.899
22 | Cc1c(NC(C)C)c(=O)n(-c2ccccc2)n1C [Isopyrin hydrochloride] | 0.967
23 | CC(CN(C)C)CN1c2ccccc2Sc2ccccc21 (configuration not stated) [Trimeprazine tartrate] | 0.94
24 | O=C1NCC2(CCN(CCc3ccccc3)CC2)O1 [Fenspiride hydrochloride] | 0.967
25 | O=C(OCCOCCO)c1ccccc1Nc1cccc(C(F)(F)F)c1 [Etofenamate] | 0.992
26 | CC(C(O)c1ccc(O)cc1)N1CCC(Cc2ccccc2)CC1 (configuration not stated) [Ifenprodil tartrate] | 1.01
27 | Cn1c(=O)c2c(ncn2CC(=O)O)n(C)c1=O [Acefylline] | 0.969
28 | CN(C)CCCN1c2ccccc2Sc2ccc(Cl)cc21 [Chlorpromazine hydrochloride] | 0.981
29 | CN(C)CCC(c1ccccc1)c1ccccn1 (configuration not stated) [Pheniramine maleate] | 0.999
30 | CCc1c(C)[nH]c2c1C(=O)C(CN1CCOCC1)CC2 (configuration not stated) [Molindone hydrochloride] | 1.01
31 | Nc1nc(N)c2nc(-c3ccccc3)c(N)nc2n1 [Triamterene] | 0.935
32 | O=C(O)Cc1sc(-c2ccccc2)nc1-c1ccc(Cl)cc1 [Fentiazac] | 1.03
